Screens: PubChem BioAssay, National Center for Advancing Translational Sciences (NCATS)
KinaseGlo FLuc – counter-screen: inhibitors of Kinase-Glo firefly luciferase; Kinase-Glo luciferase, ATP luminescence, 8 min; Potency, µM (highest dose often 38.3 µM), inactives show at the highest dose activity change, negative = inhibition, most hits filed as inhibitors; 0.28% of 200,000 active; AID 1379; further: on the % scale 0 is the no-effect control and ±100 the full control effect; nearly all actives have a fitted effect of over 60% in size
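Compound is pinned into ATP-containing buffer (10 uM ATP, imidazole pH 7.2, 7 mM MgCl2). Kinase-Glo luciferase reagent is then added. Light output is recorded following an 8-min room-temperature incubation.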
SMN2 splice enh – SMN2 splice variant enhancement; AID 1458; Potency, µM (doses to about 46.1 µM), inactives show at the top dose activity change, positive = activation, usual class: activators; 2.8% of 210,000 active; HEK293 SMN2-luciferase splicing reporter, luminescence, 30-36 h; further: % of control where 0% means no effect; nearly all actives have a fitted effect of over 55% in size
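qHTS luciferase splicing reporter: luminescence rises when SMN2 exon 7 is included in transfected HEK293 cells. Compound exposure lasted 30-36 h at 37C, with 4.5 mM final sodium butyrate as control, followed by a ONE-Glo read.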
FLuc counter – inhibits or activates purified firefly luciferase, miR-21 counter-screen; purified FLuc, Km substrates, luminescence inhibition; Potency, µM (doses to about 57.5 µM), without a hit: at the top dose activity change, negative = inhibition, actives largely listed as inhibitors; 6.9% of 360,000 active;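 further: plate controls were vehicle for no effect and reference inhibitor for full effect; nearly all actives have a fitted effect of over 55% in size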
Target sequence (P08659 whole entry, looked up): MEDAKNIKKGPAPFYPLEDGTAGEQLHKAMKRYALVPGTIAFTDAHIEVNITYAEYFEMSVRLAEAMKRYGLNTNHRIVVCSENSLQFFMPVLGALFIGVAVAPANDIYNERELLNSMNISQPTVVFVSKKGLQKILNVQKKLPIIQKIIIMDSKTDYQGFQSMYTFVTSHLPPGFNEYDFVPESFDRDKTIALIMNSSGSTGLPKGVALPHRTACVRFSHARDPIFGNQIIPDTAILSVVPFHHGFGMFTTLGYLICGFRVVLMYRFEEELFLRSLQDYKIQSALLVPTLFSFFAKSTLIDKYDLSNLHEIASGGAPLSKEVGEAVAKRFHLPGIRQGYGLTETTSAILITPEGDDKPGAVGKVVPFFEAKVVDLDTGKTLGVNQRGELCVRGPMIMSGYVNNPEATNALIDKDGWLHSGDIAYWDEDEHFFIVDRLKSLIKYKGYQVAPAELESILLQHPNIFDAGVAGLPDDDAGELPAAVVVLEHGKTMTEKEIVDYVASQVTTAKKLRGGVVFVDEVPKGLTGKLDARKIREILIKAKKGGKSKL
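Purified P. pyralis luciferase (10nM final) with 10uM D-luciferin and 10uM ATP (Km levels) in 50mM Tris acetate pH 7.5, 10mM Mg acetate, 0.01% Tween-20, 0.05% BSA; qHTS 6-point titration, ~60 µM downward; luminescence read.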
ELG1 genotoxic – genotoxicity induction in ELG1-luciferase HEK293T cells. Potency, µM (doses to about 46 µM), inactives show at the highest dose activity change, positive = activation, actives largely listed as activators. HEK293T ELG1-luciferase reporter, luminescence, 16 h. AID 504466. 1.3% of 330,000 active; further: % of control where 0% means no effect; nearly all actives have a fitted effect of over 60% in size
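HEK293T cells expressing luciferase-tagged ELG1 were treated with compound or DMSO for 16 hr at 37°C. Luciferase activity was then read after 30 min with ONE-Glo at room temperature; rising signal flags genetic stress.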
NPC1 promoter act – activators of NPC1 promoter; Huh7 NPC1 promoter luciferase reporter, 24 h; Potency, µM (highest dose often 9.22 µM), without a hit: at the highest dose activation, most hits filed as activators; 2.4% of 320,000 active; AID 485313; further: % of control where 0% means no effect; nearly all actives have a fitted effect of over 60% in size
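Stable NPC1-promoter luciferase Huh7 line; cpd (DMSO) 24 h, 37 °C, 5% CO2; Amplite luciferase reagent 10 min RT; luminescence readout. qHTS format.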
Rab9 promoter act – Rab9 promoter activation; 2.8% of 320,000 active; Potency, µM (highest dose often 9.22 µM), inactives show at the highest dose activation, negative = inhibition, actives largely listed as activators; Huh7 Rab9 promoter-luciferase reporter, luminescence, 24 h; further: % of control where 0% means no effect; nearly all actives have a fitted effect of over 60% in size
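Luciferase signal after 10 min detection reagent at ambient indicates Rab9 promoter upregulation; stably transfected Huh7 cells were treated 24 h with compound in DMSO at 37 °C, 5% CO2.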
Starred values were filed as active, the others as inactive; ? = inconclusive; · = no result shown; [ ] = remark or other dose. An excerpt weighted towards active compounds, which were near 7.3% of everything screened. The call rests on the fitted dose curve; in most records, active means well fitted curve in the direction sought with a large enough effect; inconclusive means small, poorly fitted or top-dose-only effect, or another doubt; inactive means no such curve, though single readings can be large; an effect the other way counts as inactive or inconclusive. Potency means the concentration at half of the fitted maximal effect.

SMILES | KinaseGlo FLuc | SMN2 splice enh | FLuc counter | ELG1 genotoxic | NPC1 promoter act | Rab9 promoter act
N/C(=N\OC(=O)c1ccc2c(c1)OCO2)c1cccc(Br)c1 | 13µM* | · | 0.13µM* | ? | ? | 4.5µM*
Cc1cccc(-n2c(=O)c3c4c(sc3n3cnnc23)CCCC4)c1 | · | -4% | 2% | · | · | ·
CCOc1ccccc1/C=C(/C#N)C(N)=O | · | · | 5% | 3% | 2% | -2%
CCN1CCN(Cc2c(O)ccc3c(=O)c(-c4ccccc4OC)coc23)CC1 | -4% | -13% | 0% | 2% | 0% | -2%
CCc1ccc2[nH]c(C(=O)Nc3ccc(Br)c(C)n3)cc2c1 | · | · | ? | ? | 2.2µM* | 1.4µM*
Cc1[nH]c2ccccc2c1/C=N/NC(=O)c1cccc([N+](=O)[O-])c1 | 1% | -3% | ? | -4% | -7% | -3%
Cc1onc(-c2c(F)cccc2Cl)c1C(=O)Nc1sc2c(c1C(N)=O)CCC2 | -3% | 10% | -2% | -11% | -8% | -6%
C/C(NC(=O)c1ccccc1F)=C1\C(=O)C[C@@H]2[C@H]1C2(C)C | · | · | 15µM* | ? | ? | ?
CCNC(=O)CN(Cc1ccccc1)S(=O)(=O)c1ccccc1 | -2% | 0% | 8% | 23µM* | 0% | 0%
O=C(Cn1c(=O)n(Cc2nc(-c3ccccc3)no2)c(=O)c2ccccc21)Nc1cccc(C(F)(F)F)c1 | · | · | -3% | · | · | ·
O=C(CSc1nccn1-c1cccc(Cl)c1)Nc1ccc2c(c1)OCO2 | · | · | -4% | · | · | ·
O=C(COc1ccc(OCc2ccccc2)cc1)NC1CCOC1=O (configuration not stated) | -3% | 10% | 21µM* | -1% | 1% | -24%
Cc1ccccc1N1CCN(S(=O)(=O)c2nnc(NC(=O)c3ccc(C(C)C)cc3)s2)CC1 | · | · | 24µM* | · | · | ·
Cc1ccc(NC(=O)c2nnn(-c3ccc4c(c3)OCCO4)c2N)cc1 | · | · | 11µM* | ? | 2.2µM* | 5.6µM*
Cc1ccccc1NC(=O)Nc1nc2ccc(S(C)(=O)=O)cc2s1 | -3% | ? | -14% | 3% | 4µM* | ?
O=C(N/N=C/c1c[nH]c2ccccc12)c1cc(-c2ccc3ccccc3c2)n[nH]1 | 6% | -28% | 9.5µM* | -12% | -11% | -4%
S=C(Nc1ccc(Cl)cc1Cl)N1CCCCC1 | 4% | 30% | ? | 11% | 18% | 5%
Cc1cnc(NC(=O)COc2ccccc2)s1 | -3% | 11µM* | 11µM* | ? | 2µM* | 2.2µM*
COc1ccc2c(=O)cc(C(=O)O)oc2c1 | 0% | 10% | 0% | 0% | -5% | 1%
CCOC(=O)c1sc(NC(=O)c2ccco2)c(C#N)c1C | 1% | -3% | 13µM* | -2% | 0% | -2%
O=C(Nc1ccc(C(=O)N2CCN(c3ccc(F)cc3)CC2)cc1)c1nsc2ccccc12 | · | · | 7.6µM* | · | · | ·
COC(=O)CC1=NN(c2nc3ccccc3s2)C(=O)/C1=C/N(C)C | 5% | 2% | ? | -6% | 15% | 17%
O=C(Nc1sc2c(c1C(=O)O)CCC2)c1ccc(F)cc1 | -3% | -10% | 17µM* | 1% | 18% | 29%
CCCN(C(=O)COc1cc(=O)n(CC)c2ccccc12)c1ccc(C(C)C)cc1 | · | -10% | -18% | · | · | ·
O=C(Nc1ccc(F)cc1F)c1cc2ccccc2oc1=O | · | · | 0.76µM* | 4.6µM* | 2µM* | 1.8µM*
SMILES | KinaseGlo FLuc | SMN2 splice enh | FLuc counter | ELG1 genotoxic | NPC1 promoter act | Rab9 promoter act
CCCCOc1ccc(C2=NC(c3ccncc3)=Nc3ccc(OCC)cc3N2)cc1 | · | 2% | 43% | · | · | ·
O=C(c1cccc(OCc2ccccc2)c1)N1CCOCC1 | 0% | 17% | -8% | 8% | 6% | 3%
COc1ccc(CNC(=O)CCc2c(C)nn(-c3ccc(N4CCCC4)nn3)c2C)c(OC)c1 | · | · | 4% | · | · | ·
Cc1c(-c2nc(N)nc(C3CC3)c2C)nc(N)nc1C1CC1 | -1%[7.66 µM] | 1%[9.22 µM] | · | · | · | ·
COc1ccccc1-c1cnn2c(NCCc3ccccc3)cc(C)nc12 | · | · | 11µM* | 10% | 15% | 19%
Cc1ccc(NC(=O)c2c(NC(=O)c3ccco3)sc3c2CCC(C(C)(C)C)C3)c(C)c1 (configuration not stated) | · | -1% | -2% | · | · | ·
Cc1cc(CNC(=O)c2cccc(OC3CCN(S(=O)(=O)N(C)C)CC3)c2)on1 | · | · | 15µM* | 12% | 3.5µM* | ?
